Many of the other results were omitted from the sample, so hits are more common in it than they were.
Tgondii IFNg – T. gondii growth inhibition with IFN-gamma, primary screen, cell-based; Toxoplasma gondii growth in IFN-gamma-treated host cells; hits give low values; activity change, negative = inhibition, % (test concentration not listed); 69,000 tested, 3.8% active; in the data active = activity change below about -70%, passing the limit was not always enough;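 also: host cells are HeLa cells infected with Toxoplasma gondii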
* marks the source's active call; other numbers are inactive results.

Screening COc1ccc(-c2nn(C(=O)c3ccccc3)c(=S)o2)cc1 returned Tgondii IFNg 9.5.
CC(C)COC1C2CCC1N(S(=O)(=O)c1cccs1)C2 (centres undefined) was read as Tgondii IFNg -9.4.
Screening CCC(CC)C(=O)N1CCCn2cnc(CN3CCCC3=O)c2C1 returned Tgondii IFNg 1.5.
`Cc1ccc(CNC(=O)Cn2c(=O)cc(-c3nc(C4CC4)no3)c3ccccc32)cc1` gave Tgondii IFNg -16.4.
C[C@]12CCC(=O)C=C1CCC1C2C(=O)C[C@@]2(C)C1CC[C@]2(O)C(=O)CO (some centres undefined) was read as Tgondii IFNg 11.6.
Screening Cc1ccc(NC(=O)N(Cc2ccco2)Cc2cc3cc4c(cc3[nH]c2=O)OCCO4)cc1 returned Tgondii IFNg -4.8.
`COc1ccc2c3c(n(C)c2c1)[C@@H](CO)N(C(=O)CC1CC1)CC31CN(C(=O)NC(C)C)C1` gave Tgondii IFNg 128.6.
`O=C(CCSc1nc(-c2ccc3c(c2)OCO3)cc(C(F)(F)F)n1)N1CCCCC1` gave Tgondii IFNg -76.3*.
Screening COc1cc(-c2ncn(/C=C\C(=O)OC(C)C)n2)cc(C(F)(F)F)c1 returned Tgondii IFNg -85.1*.
For O=C(O)CSc1nnc(Cc2c[nH]c3ccccc23)n1-c1cccnc1 the results were Tgondii IFNg 3.4.
Screening CCN1CCC2(CC1)CC(NC(=O)[C@H]1CCCO1)c1ccccc1O2 (some centres undefined) returned Tgondii IFNg -4.7.
`CN(C)c1ccc(CNC(=O)CN2C(=O)CCc3cc(Br)ccc32)cc1` gave Tgondii IFNg 40.5.
For O=C(Nc1ccccc1C(=O)NC1CCCCNC1=O)c1cccc(C(F)(F)F)c1 (centres undefined) the results were Tgondii IFNg -35.1.
For O=S(=O)(Cc1ccc(F)cc1)Cc1noc(-c2ccc(F)cc2Cl)n1 the results were Tgondii IFNg -57.0.
`O=C(COc1ccc2c(c1)OCO2)N1CCN(C(=O)c2ccco2)CC1` gave Tgondii IFNg 15.6.
COCc1cnc2n1CCN(S(=O)(=O)c1cn(C)cn1)C2C (centres undefined) was read as Tgondii IFNg -2.2.
Screening Cc1ccc(S(=O)(=O)Nc2ccc3c(c2)C(=O)N([C@@H](C)CO)C[C@H](C)[C@H](CN(C)S(=O)(=O)c2cccs2)OCCCC[C@H](C)O3)cc1 returned Tgondii IFNg -107.2*.
`CCOc1cccc(C2c3[nH]c4ccccc4c3CCN2C(=O)c2ccc(OC)cc2)c1` (centres undefined) gave Tgondii IFNg -92.5*.
For COC(=O)C(Cc1cnc[nH]1)NC(=O)c1ccc2nc(C)[nH]c2c1 (centres undefined) the results were Tgondii IFNg 5.7.
For Cn1ncc2c3ccccc3n(CC(=O)N3CCN(c4ccccn4)CC3)c2c1=O the results were Tgondii IFNg 135.9.
For CCC(C)NC(=O)Cn1ncc2c(N3CCCCCC3)ncnc21 (centres undefined) the results were Tgondii IFNg -23.4.
For CCOC(=O)N1CCC(NC(=O)c2oc3ccc4c(c3c2C)C(O)CC2(CCCCC2)O4)CC1 (centres undefined) the results were Tgondii IFNg -95.3*.
`COc1cccc2ccc(-c3ccc(C(=O)N(C)C)cc3)nc12` gave Tgondii IFNg -3.3.
`O=C(NCCc1csc(-c2cccc(F)c2)n1)c1ccc(Br)cc1` gave Tgondii IFNg -50.1.
Screening N#Cc1c(N2C(=O)C3C4c5ccccc5C(c5ccccc54)C3C2=O)sc2c1CCC2 (centres undefined) returned Tgondii IFNg -78.8*.
Screening CN(C)Cc1c(C(=O)NCCOc2ccc(C(=O)NO)cc2)oc2ccccc12 returned Tgondii IFNg -74.4*.
Screening Cc1nc(-c2ccccn2)nc(SCC(=O)N2CCOCC2)c1Cl returned Tgondii IFNg -24.1.
`Cc1nn(Cc2nc(-c3ccc(NC(=O)c4cc(F)cc(F)c4)cc3)oc2C)c(C)c1C` gave Tgondii IFNg 15.5.
Screening COCCn1nnnc1C(c1ccc(F)cc1)N1CCCC1 (centres undefined) returned Tgondii IFNg -5.8.
For COc1ccccc1-c1nc(Cn2nnc(-c3nc(-c4cccc(Cl)c4)no3)c2C)c(C)o1 the results were Tgondii IFNg -0.4.
Screening COCCN1CCN(C(=O)c2cccn2C)Cc2cccnc21 returned Tgondii IFNg -5.6.
`CS(=O)(=O)N1CCO[C@@H]2[C@H]1CC[C@H]2OCC(=O)N1CCCC1` gave Tgondii IFNg -40.7.
Screening Cc1ccc(S(=O)(=O)N2CCC3(CC2)CN(c2ccccc2)C3=O)cc1 returned Tgondii IFNg 86.2.
For Cc1ccc(-c2cc3c(=O)n(Cc4nc(-c5cccc(Cl)c5)oc4C)ccn3n2)cc1 the results were Tgondii IFNg 1.1.
Screening Cc1ccc(-c2ccc([C@@H]3[C@@H]4CN(Cc5ccccc5F)C[C@H]3N4)cc2)cc1 returned Tgondii IFNg -73.1*.
Screening CCN(CC)c1nc2nonc2nc1Nc1cccc(Br)c1 returned Tgondii IFNg -112.0*.
`C/C=C/C(=O)Nc1ccccc1-c1ccc(-c2ccn[nH]2)cc1` gave Tgondii IFNg -93.3*.
`Cc1ccc(O)c(CN(Cc2cccnc2)Cc2ccc3c(c2)OCO3)n1` gave Tgondii IFNg -25.1.
For O=C(Nc1nnc(C2CCCCC2)s1)C1(c2ccccc2F)CCOCC1 the results were Tgondii IFNg -8.5.
For Cc1cc(C)cc(NC(=O)CC(=O)N[C@H]2COC[C@@H]2N2CCCC2)c1 the results were Tgondii IFNg 3.4.
For COc1cc2c(cc1CN1CCC(NC(C)=O)(c3ccc(F)cc3)CC1)CCC2 the results were Tgondii IFNg -10.7.
For O=C(N1CCCC1)N1CCC2(CC(=O)N(c3ccc(F)cc3)C2)C1 (centres undefined) the results were Tgondii IFNg 66.5.
Cc1nc2n(c(=O)c1CCN1CCC(c3noc4cc(F)ccc34)CC1)CCCC2O (centres undefined) was read as Tgondii IFNg 22.8.
`COc1ccccc1NC(=O)Nc1ccc(-c2nc(-c3ccc(C)cc3)co2)cc1` gave Tgondii IFNg -77.2*.
CN(C)CCN1CCc2ncc(CN(C)Cc3ccco3)n2CC1 was read as Tgondii IFNg 12.5.
`CCOc1ccc(C(=O)NCCc2sc(-c3ccc(OC)cc3)nc2C)cc1` gave Tgondii IFNg 77.5.
Screening CCc1nc(C)c(C(=O)N(C)Cc2cnn(-c3ccc(F)cc3)c2)o1 returned Tgondii IFNg -7.4.
Screening COc1ccc(-c2nc(NCCCN3CCN(c4ccccc4)CC3)c3ccccc3n2)cc1 returned Tgondii IFNg 56.7.
O=C1Cc2c([nH]c3ccc([N+](=O)[O-])cc23)-c2ccccc2N1 was read as Tgondii IFNg -73.6*.
O=C(NCCN1CCCCC1)c1cc(N2CCCN3CCC[C@H]3C2)ccn1 was read as Tgondii IFNg -12.4.
Screening Nc1cc(-c2cn[nH]c2C2CCCN(CCOCc3ccccc3)C2)ccn1 (centres undefined) returned Tgondii IFNg -25.9.
O=C(c1ccco1)N1CCN(S(=O)(=O)c2cc3c4c(c2)CCC(=O)N4CCC3)CC1 was read as Tgondii IFNg -29.4.
Screening Fc1ccc(-c2noc(-c3ccc4c(c3)OCO4)n2)cc1 returned Tgondii IFNg 6.4.
Screening CNC(=O)c1ccc(CN2CCCC(CCc3ccccc3C)C2)cc1 (centres undefined) returned Tgondii IFNg -7.4.
Screening Cc1ccc(-c2nc3ccccc3s2)cc1N returned Tgondii IFNg 174.1.
For Cc1ccc(-c2nc(Cn3nnc(C(=O)Nc4cccc(Cl)c4)c3C)c(C)o2)cc1 the results were Tgondii IFNg 196.3.

Screening data from PubChem.
